Laboratory results taken from PubChem BioAssay (NCATS).
Records with an inconclusive call do not appear. A number with no mark means an inactive call. Calls come from the whole dose curve; as a rule, active = well fitted inhibition curve with a large enough effect; inconclusive = small, poorly fitted or top-dose-only effect; inactive = flat fitted curve, though single readings scatter.

Each compound was assayed against Calcium and integrin-binding protein 1 (Homo sapiens) (UniProt Q99828) (assay: Primary qHTS for Identification of Calcium Integrin Binding Protein 1 (CIB1) Competitor (AID 1508620;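 note: GST tagged CIB1 binding a fluorescein labelled alphaIIb integrin peptide tracer; top concentration of the series differs between compounds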)). Details: CIB1-GST / FITC-alphaIIb peptide fluorescence polarization; series mostly up to 57.7 µM; activity change, negative = inhibition: at the top concentration.
Chain of Calcium and integrin-binding protein 1 (Homo sapiens) (Q99828 whole entry, looked up): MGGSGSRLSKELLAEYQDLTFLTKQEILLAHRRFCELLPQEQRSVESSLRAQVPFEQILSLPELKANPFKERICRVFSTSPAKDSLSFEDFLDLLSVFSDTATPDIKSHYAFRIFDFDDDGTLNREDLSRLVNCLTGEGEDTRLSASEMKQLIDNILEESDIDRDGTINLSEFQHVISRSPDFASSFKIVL
Summary of the method: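 Fluorescence polarization competition: CIB1-GST (1 uM final) preincubated with compound 15 min at room temperature, then FITC-labeled alphaIIb peptide (100 nM final) added for another 15 min. Polarization read at Ex 480/Em 540.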
% is set by controls: 0 for no effect and ±100 for the full control effect.

SMILES | activity change, negative = inhibition
C=C(C(=O)O)C1CC(OC(=O)CC(C)CC)C2(C)CCCC(=C)C2C1 (stereo not drawn) | -7.17%
COC(=O)[C@H](O)[C@H]1C(C)(C)[C@H](OC(C)=O)[C@@]2(O)C(=O)[C@]1(C)C1CC[C@]3(C)C(CC(=O)O[C@H]3c3ccoc3)[C@]13O[C@@H]32 (stereo partly drawn) | -5.37%
CC1C(=O)OCC2=CC[N+]3([O-])CCC(OC(=O)C(C)(O)C1(C)O)C23 (stereo not drawn) | 2.76%
COc1cc(C(CO)CO[C@@H]2O[C@H](CO)[C@@H](O)[C@H](O)[C@H]2O)ccc1O (stereo partly drawn) | -2.7%
CC(=O)O[C@@H]1C(=O)C(C)=C(CCC(C)CC(=O)O)[C@@]2(C)CCCC(C)(C)C12 (stereo partly drawn) | -10.4%
C[C@@H]1O[C@@H](O[C@H]2[C@H](OC(=O)[C@]34CCC(C)(C)C[C@H]3C3=CCC5[C@@]6(C)CC[C@H](O[C@@H]7O[C@H](CO[C@@H]8OC[C@H](O)[C@H](O)[C@H]8O[C@@H]8OC[C@@H](O)[C@H](O)[C@H]8O)[C@@H](O)[C@H](O)[C@H]7O)C(C)(C)C6CC[C@@]5(C)[C@]3(C)C[C@H]4O)O[C@H](CO)[C@@H](O)[C@@H]2O)[C@H](O[C@@H]2O[C@H](CO)[C@@H](O)[C@H](O)[C@H]2O)[C@H](O)[C@H]1O[C@@H]1OC[C@@H](O)[C@H](O[C@@H]2OC[C@@H](O)[C@H](O)[C@H]2O)[C@H]1O (stereo partly drawn) | 0.603% [at 12.4 µM]
CC1=CCC[C@@H]2[C@@](C)(CCc3ccoc3)[C@H](C(=O)O)CC[C@@]12C | -0.578%
CC(C)(O)[C@@H]1CC[C@]2(CO)[C@@H](O)CC[C@](C)(O)[C@H]2[C@@H]1O[C@@H]1O[C@H](CO)[C@@H](O)[C@H](O)[C@H]1O | 3.82%
COCC1OC(n2cnc3c(=O)[nH]cnc32)C(O)C1O (stereo not drawn) | -3.19% [at 114 µM]
C[C@@H]1C(=O)O[C@H]2[C@H]1CC[C@@]1(C)C(=O)C=C[C@@](C)(O)[C@H]21 | 2.91% [at 114 µM]
CC(=O)O[C@H]1[C@H](O[C@H]2CC[C@]34C[C@]35CC[C@]3(C)[C@@H]([C@@]6(C)CC[C@@H](C(C)(C)O)O6)[C@@H](O)C[C@@]3(C)[C@@H]5C[C@H](O[C@@H]3O[C@H](CO)[C@@H](O)[C@H](O)[C@H]3O)[C@H]4C2(C)C)OC[C@@H](OC(C)=O)[C@@H]1O | -4.56% [at 114 µM]
C=C(C(=O)O)C1CC(O)C2(C)CCCC(C)(O)C2C1 (stereo not drawn) | -3.09% [at 114 µM]
C[C@@H]1O[C@@H](OC[C@H]2O[C@@H](OCc3ccccc3)[C@H](O)[C@@H](O)[C@@H]2O)[C@H](O)[C@H](O)[C@H]1O | -4.66%
COc1ccc(/C=C/C(=O)O[C@@H]2[C@@H](OC(C)=O)[C@@H](OC(C)=O)[C@H](O[C@H]3[C@@H]4C=CO[C@@H](O[C@@H]5O[C@H](CO)[C@@H](O)[C@H](O)[C@H]5O)[C@@H]4[C@@]4(CO)O[C@@H]34)O[C@H]2C)cc1 | 4.74% [at 30.2 µM]
C/C(=C\CCC(C)C1CC(O)C2(C)C3CCC4C(C)(C)C(OC5OCC(O)C(O)C5O)CCC45CC35CC(O)C12C)C(=O)O (stereo not drawn) | 1.93% [at 30.2 µM]
C=C1C[C@]23C[C@H]1CC[C@H]2[C@]1(C)CC[C@H](O)[C@@](C)(C(=O)O)[C@H]1[C@@H]3C(=O)O | 2.24%
CC1(C)CC[C@]2(C(=O)O)CC[C@]3(C)C(=CCC4[C@@]5(C)C(=O)C[C@H](O)[C@@](C)(CO)C5CC[C@]43C)[C@@H]2C1 (stereo partly drawn) | 5.34%
CC(C)(O)C1CC=C(C(=O)OC[C@H]2O[C@@H](OC(=O)C3=CCC(C(C)(C)O)CC3)[C@H](O)[C@@H](O)[C@@H]2O)CC1 (stereo partly drawn) | 3.63%
C[C@@H]1O[C@@H](O[C@H]2[C@H](OC(=O)[C@]34CCC(C)(C)C[C@H]3C3=CCC5[C@@]6(C)C[C@@H](O)[C@@H](O)[C@@](C)(CO)C6[C@H](O)C[C@@]5(C)[C@]3(C)CC4)OC[C@H](O)[C@@H]2O)[C@H](O)[C@H](O)[C@H]1O[C@@H]1OC[C@@H](O)[C@H](O[C@H]2O[C@H](C)[C@@H](O)[C@H](O)[C@@H]2O)[C@H]1O (stereo partly drawn) | -7.13% [at 30.2 µM]
CC1=CCC[C@@H]2[C@](CCc3ccoc3)(C(=O)O)[C@H](C)CC[C@@]12C | 0.456%
Cc1occc(=O)c1O[C@@H]1O[C@H](COC(=O)CC(C)(O)CC(=O)O)[C@@H](O)[C@H](O)[C@H]1O (stereo partly drawn) | 4.09%
CC1=CC(=O)CC(C)(C)C1CO[C@@H]1O[C@H](CO)[C@@H](O)[C@H](O)[C@H]1O (stereo partly drawn) | 3.76%
CSCC1OC(n2cnc3c(N)ncnc32)C(O)C1O (stereo not drawn) | -6.96% [at 114 µM]
